Common to all, as to assay: HT-SELEX; high values mean tight binding
Holding throughout (conditions): protein: recombinant; vector His6-GST; dsDNA, one strand shown

One experiment has as its target T1, SALL4 ZFC4 WT (HT-SELEX) (Mus musculus, UniProt Q8BX22 870-940).
T1 sequence: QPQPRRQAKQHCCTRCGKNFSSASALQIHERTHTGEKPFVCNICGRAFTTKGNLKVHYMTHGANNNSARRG
In outline: (§1)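 Up to 6 cycles of selection were run in triplicate. In each, purified recombinant mouse SALL4 zinc finger cluster 4 (residues 870–940, 1 µg) was incubated with library DNA (1.5 µg first cycle, 200 ng later) in 100 µl of 10 mM Tris–HCl pH 7.5, 50 mM NaCl, poly(dI-dC), DTT for 10 min at room temperature, then complexes were captured on Ni2+ beads, washed and PCR-amplified; final pools were MiSeq-sequenced and scanned for 6-mers. Binding signal is each canonical k-mer's read fraction as fold change versus the initial random library.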

Experiment [1] addresses T2, SALL4 ZFC4 R900W (HT-SELEX) (Mus musculus, UniProt Q8BX22 870-940, R900W).
T2 sequence: T1 sequence with R31W
In outline: as §1

The target of experiment [2] is T3, SALL4 ZFC4 G921D (HT-SELEX) (Mus musculus, UniProt Q8BX22 870-940, G921D).
T3 sequence: T1 sequence with G52D
The method in brief: as §1

Changes are numbered by the printed parent chain.

Turning to CTGCAA, the binding signal with SALL4 ZFC4 WT (HT-SELEX) came to 0.58 ± 0.0126 fold-change vs cycle 0; in experiment [1], 0.651 ± 0.015 fold-change vs cycle 0; in experiment [2] it was 0.729 ± 0.0483 fold-change vs cycle 0.

For CTCGTA, the binding signal in the experiment with SALL4 ZFC4 WT (HT-SELEX) came to 0.764 ± 0.033 fold-change vs cycle 0; in experiment [1], 0.867 ± 0.0258 fold-change vs cycle 0; in experiment [2], 0.901 ± 0.00732 fold-change vs cycle 0.

In the case of ACTGTC, the binding signal with SALL4 ZFC4 WT (HT-SELEX) is 0.75 ± 0.0397 fold-change vs cycle 0; in experiment [1], 0.857 ± 0.0177 fold-change vs cycle 0; in experiment [2] it was 0.901 ± 0.0149 fold-change vs cycle 0.

As to GTATAA, the binding signal with SALL4 ZFC4 WT (HT-SELEX) is 2.08 ± 0.124 fold-change vs cycle 0; in experiment [1], 1.96 ± 0.165 fold-change vs cycle 0; in experiment [2], 1.74 ± 0.197 fold-change vs cycle 0.

In the case of ATGGTG, the results for the binding signal (in the experiment with SALL4 ZFC4 WT (HT-SELEX); in experiment [1]; in experiment [2]) were 0.792 ± 0.0243 fold-change vs cycle 0, 0.882 ± 0.0384 fold-change vs cycle 0 and 0.941 ± 0.0443 fold-change vs cycle 0, respectively.

Consider CATGCA, for which the binding signal in the experiment with SALL4 ZFC4 WT (HT-SELEX) was 0.683 ± 0.0413 fold-change vs cycle 0; in experiment [1], 0.757 ± 0.0296 fold-change vs cycle 0; in experiment [2], 0.805 ± 0.0272 fold-change vs cycle 0.

As for ACGACT, the binding signal in the experiment with SALL4 ZFC4 WT (HT-SELEX) is 0.624 ± 0.0259 fold-change vs cycle 0; in experiment [1], 0.718 ± 0.0114 fold-change vs cycle 0; in experiment [2], 0.813 ± 0.0216 fold-change vs cycle 0.

On to ATGTGC, for which the figures for the binding signal (with SALL4 ZFC4 WT (HT-SELEX); in experiment [1]; in experiment [2]) were 0.53 ± 0.0281 fold-change vs cycle 0, 0.588 ± 0.00704 fold-change vs cycle 0 and 0.719 ± 0.0265 fold-change vs cycle 0, respectively.

Turning to ACTATA, the binding signal in the experiment with SALL4 ZFC4 WT (HT-SELEX) was 2.18 ± 0.121 fold-change vs cycle 0; in experiment [1] it was 1.98 ± 0.101 fold-change vs cycle 0; in experiment [2], 1.76 ± 0.177 fold-change vs cycle 0.

Consider CCCCAA, for which the binding signal with SALL4 ZFC4 WT (HT-SELEX) was found to be 0.421 ± 0.0191 fold-change vs cycle 0; in experiment [1], 0.471 ± 0.00864 fold-change vs cycle 0; in experiment [2], 0.561 ± 0.0695 fold-change vs cycle 0.

Regarding AGATCA, the binding signal with SALL4 ZFC4 WT (HT-SELEX) was found to be 1.29 ± 0.0762 fold-change vs cycle 0; in experiment [1], 1.44 ± 0.0715 fold-change vs cycle 0; in experiment [2], 1.46 ± 0.0921 fold-change vs cycle 0.

In the case of GTAGCA, the binding signal with SALL4 ZFC4 WT (HT-SELEX) was determined as 0.6472 ± 0.00166 fold-change vs cycle 0; in experiment [1] it was 0.74 ± 0.0284 fold-change vs cycle 0; in experiment [2], 0.817 ± 0.0421 fold-change vs cycle 0.

Take TGGTAA: the binding signal in the experiment with SALL4 ZFC4 WT (HT-SELEX) came out at 1.41 ± 0.0525 fold-change vs cycle 0; in experiment [1], 1.47 ± 0.055 fold-change vs cycle 0; in experiment [2], 1.4 ± 0.0814 fold-change vs cycle 0.

Take ACACTC: the binding signal in the experiment with SALL4 ZFC4 WT (HT-SELEX) came to 0.798 ± 0.0206 fold-change vs cycle 0; in experiment [1], 0.908 ± 0.0437 fold-change vs cycle 0; in experiment [2], 0.948 ± 0.0215 fold-change vs cycle 0.

In the case of AAGTTA, the results for the binding signal (in the experiment with SALL4 ZFC4 WT (HT-SELEX); in experiment [1]; in experiment [2]) were 2.21 ± 0.185 fold-change vs cycle 0, 2.17 ± 0.193 fold-change vs cycle 0 and 1.9 ± 0.254 fold-change vs cycle 0, respectively.

With CACCTG, the binding signal came out at 0.456 ± 0.0357 fold-change vs cycle 0 with SALL4 ZFC4 WT (HT-SELEX), 0.549 ± 0.0259 fold-change vs cycle 0 in experiment [1] and 0.631 ± 0.0331 fold-change vs cycle 0 in experiment [2].

In the case of AAACGT, the binding signal with SALL4 ZFC4 WT (HT-SELEX) is 1.02 ± 0.0198 fold-change vs cycle 0; in experiment [1], 1.17 ± 0.0143 fold-change vs cycle 0; in experiment [2], 1.14 ± 0.0434 fold-change vs cycle 0.

CGTCTC: the values for the binding signal (in the experiment with SALL4 ZFC4 WT (HT-SELEX); in experiment [1]; in experiment [2]) were 0.379 ± 0.0073 fold-change vs cycle 0, 0.467 ± 0.0242 fold-change vs cycle 0 and 0.574 ± 0.0434 fold-change vs cycle 0, respectively.

On to ACGTGG, for which the binding signal is 0.369 ± 0.00823 fold-change vs cycle 0 in the experiment with SALL4 ZFC4 WT (HT-SELEX), 0.462 ± 0.0221 fold-change vs cycle 0 in experiment [1] and 0.54 ± 0.0513 fold-change vs cycle 0 in experiment [2].

On to CCCACA, for which the binding signal amounted to 0.389 ± 0.0158 fold-change vs cycle 0 with SALL4 ZFC4 WT (HT-SELEX), 0.42 ± 0.0162 fold-change vs cycle 0 in experiment [1] and 0.523 ± 0.0663 fold-change vs cycle 0 in experiment [2].

On to GTCCTA, for which the binding signal amounted to 0.764 ± 0.0287 fold-change vs cycle 0 with SALL4 ZFC4 WT (HT-SELEX), 0.905 ± 0.0413 fold-change vs cycle 0 in experiment [1] and 0.9363 ± 0.00722 fold-change vs cycle 0 in experiment [2].

Take TGAGCA: the binding signal amounted to 0.639 ± 0.0443 fold-change vs cycle 0 in the experiment with SALL4 ZFC4 WT (HT-SELEX), 0.737 ± 0.0106 fold-change vs cycle 0 in experiment [1] and 0.843 ± 0.0202 fold-change vs cycle 0 in experiment [2].

For CTGAAG, the figures for the binding signal (with SALL4 ZFC4 WT (HT-SELEX); in experiment [1]; in experiment [2]) were 0.866 ± 0.0297 fold-change vs cycle 0, 1.01 ± 0.0356 fold-change vs cycle 0 and 1.03 ± 0.0122 fold-change vs cycle 0, respectively.

ACAATG: the binding signal with SALL4 ZFC4 WT (HT-SELEX) is 1.23 ± 0.0338 fold-change vs cycle 0; in experiment [1], 1.34 ± 0.0389 fold-change vs cycle 0; in experiment [2], 1.32 ± 0.0407 fold-change vs cycle 0.

In the case of CACTAG, the results for the binding signal (with SALL4 ZFC4 WT (HT-SELEX); in experiment [1]; in experiment [2]) were 0.821 ± 0.0388 fold-change vs cycle 0, 0.968 ± 0.0358 fold-change vs cycle 0 and 0.987 ± 0.027 fold-change vs cycle 0, respectively.

With TTCGAA, the binding signal turned out to be 1.05 ± 0.0775 fold-change vs cycle 0 in the experiment with SALL4 ZFC4 WT (HT-SELEX), 1.14 ± 0.0752 fold-change vs cycle 0 in experiment [1] and 1.15 ± 0.0514 fold-change vs cycle 0 in experiment [2].

In the case of ATGGTC, the binding signal in the experiment with SALL4 ZFC4 WT (HT-SELEX) came to 0.721 ± 0.0351 fold-change vs cycle 0; in experiment [1] it was 0.8234 ± 0.00272 fold-change vs cycle 0; in experiment [2] it was 0.902 ± 0.0335 fold-change vs cycle 0.

Regarding GGGATA, the binding signal with SALL4 ZFC4 WT (HT-SELEX) worked out at 0.88 ± 0.0566 fold-change vs cycle 0; in experiment [1], 0.967 ± 0.0568 fold-change vs cycle 0; in experiment [2], 0.94 ± 0.0469 fold-change vs cycle 0.

Take TAGGAA: the binding signal was found to be 1.42 ± 0.0275 fold-change vs cycle 0 in the experiment with SALL4 ZFC4 WT (HT-SELEX), 1.51 ± 0.0439 fold-change vs cycle 0 in experiment [1] and 1.41 ± 0.0855 fold-change vs cycle 0 in experiment [2].

AATCGA: the binding signal with SALL4 ZFC4 WT (HT-SELEX) came to 1.08 ± 0.05 fold-change vs cycle 0; in experiment [1], 1.14 ± 0.0428 fold-change vs cycle 0; in experiment [2], 1.2 ± 0.0389 fold-change vs cycle 0.

These data come from paper PMC9838217, “Structure of SALL4 zinc finger domain reveals link between AT-rich DNA binding and Okihiro syndrome”.
